The results in this text go back to PubChem BioAssay (NCATS).

Assay [1] in a line: Quantitative High-Throughput drug screen in 47 multiple myeloma cell lines against the NCATS MIPE library collection: KMM1_JCRB cell viability assay (AID 1918960). Also: nearly all actives have a fitted effect of over 30% in size. Also: potency is read from the fitted curve at half-maximal effect. Put shortly: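 Myeloma cells at 500 per well in 1536-well format treated with MIPE 4.0 library by pin transfer for 48 h at 37C, 5% CO2. Viability from ATP luminescence (CellTiter-Glo), normalized to DMSO (100%) and media-only (0%) wells.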

Assay [2] is described as follows: Quantitative High-Throughput drug screen in 47 multiple myeloma cell lines against the NCATS MIPE library collection: JIM3_ECACC cell viability assay (AID 1918963; also: nearly all actives have a fitted effect of over 35% in size; also: potency is read from the fitted curve at half-maximal effect). A digest of the protocol:
(§1)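 Viability readout: CellTiter-Glo luminescence following 5 min room-temperature incubation with reagent. Prior exposure: 48 h, 37C, humidified 5% CO2, 500 cells per well.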

Assay [3] can be described thus: Quantitative High-Throughput drug screen in 47 multiple myeloma cell lines against the NCATS MIPE library collection: JJN3_DSMZ cell viability assay (AID 1918966; also: nearly all actives have a fitted effect of over 50% in size; also: potency is read from the fitted curve at half-maximal effect). Put shortly:
(§2)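 Primary qHTS used for cherry-picking: cells at 500/well, library compounds for 48 h (37C, 5% CO2), luminescent ATP assay.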

Assay [4] is described as follows: Quantitative High-Throughput drug screen in 47 multiple myeloma cell lines against the NCATS MIPE library collection: H1112_PLB cell viability assay (AID 1918967; also: nearly all actives have a fitted effect of over 30% in size; also: potency is read from the fitted curve at half-maximal effect). A digest of the protocol:
as §2

A short description of assay [5]: Quantitative High-Throughput drug screen in 47 multiple myeloma cell lines against the NCATS MIPE library collection: JIM1_ECACC cell viability assay (AID 1918964; also: potency is read from the fitted curve at half-maximal effect). Put shortly:
as §2

Assay [6] is described as follows: Quantitative High-Throughput drug screen in 47 multiple myeloma cell lines against the NCATS MIPE library collection: Karpas25_ECACC cell viability assay (AID 1918968; also: nearly all actives have a fitted effect of over 35% in size; also: potency is read from the fitted curve at half-maximal effect). A digest of the protocol: as §2
Assay [7] is described as follows: Quantitative High-Throughput drug screen in 47 multiple myeloma cell lines against the NCATS MIPE library collection: INA6_PLB cell viability assay (AID 1918965; also: nearly all actives have a fitted effect of over 55% in size; also: potency is read from the fitted curve at half-maximal effect). Put shortly:
(§3)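 Approved and investigational drugs from MIPE 4.0 were added by pin tool to 500 cells per well. After 48 hours at 37C, ATP-based CellTiter-Glo luminescence indicated remaining viability.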

The nature of assay [8]: Quantitative High-Throughput drug screen in 47 multiple myeloma cell lines against the NCATS MIPE library collection: KMS27_JCRB cell viability assay (AID 1918970). Also: nearly all actives have a fitted effect of over 30% in size. Also: potency is read from the fitted curve at half-maximal effect. Put shortly: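 ATP-based viability (CellTiter-Glo luminescence) is measured in cells treated 48 h with approved and investigational drugs at 37 °C. Controls are DMSO-only wells for full viability and media-only wells for none.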

Assay [9] is described as follows: Quantitative High-Throughput drug screen in 47 multiple myeloma cell lines against the NCATS MIPE library collection: KHM11_PLB cell viability assay (AID 1918962). Also: nearly all actives have a fitted effect of over 35% in size. Also: potency is read from the fitted curve at half-maximal effect. A digest of the protocol:
as §1

Assay [10] can be described thus: Quantitative High-Throughput drug screen in 47 multiple myeloma cell lines against the NCATS MIPE library collection: Karpas417_ECACC cell viability assay (AID 1918961). As to conditions: Karpas417 myeloma viability, CellTiter-Glo ATP luminescence, 48 h; viability (% of DMSO): at 45.8 µM (top of the series) unless noted. A digest of the protocol:
as §3
Background: In ATP-based viability assays light output follows the ATP content of the culture.

Records with an inconclusive call do not appear. Activity calls are given as the source filed them. Calls follow the shape of the dose curve; as a rule, active = well fitted curve in the direction sought with a large enough effect; inconclusive = small, poorly fitted or top-dose-only effect, or another doubt; inactive = no such curve, though single readings can be large; an effect the other way counts as inactive or inconclusive.

With `Cc1cc(Nc2nc(N[C@@H](C)c3ncc(F)cn3)ncc2Cl)n[nH]1`, in assay [1], the Potency entry was “inactive”. Further, the Potency was 8.33 µM (active) in assay [2], 18.7 µM (active) in assay [3] and 3.32 µM (active) in [4].

`CS(=O)(=O)c1ccc(C(=O)Nc2ccc(Cl)c(-c3ccccn3)c2)c(Cl)c1`: the Potency entry in [1], in [5] and in assay [3] was “inactive” throughout. The Potency in [6] was 9.35 µM (active).

As for `NC(=O)c1ccc(I)c([N+](=O)[O-])c1`, the Potency entry in [1] and in [4] was “inactive” throughout. Moreover, the figures for the Potency in assay [2] and in assay [6] were 18.7 µM (active) and 23.5 µM (active), respectively.

On to `O=C(Nc1cccnc1)N1CCC(Cc2cccc(Oc3ccc(C(F)(F)F)cn3)c2)CC1`, for which the Potency in assay [1] was 7.43 µM (active); in assay [7], 11.8 µM (active); in assay [4], 10.5 µM (active); in [6], 9.35 µM (active); in assay [8], 16.6 µM (active).

`Cc1ccccc1C(OCCN(C)C)c1ccccc1` (stereo not drawn): the Potency result in assay [1], in assay [9], in assay [2], in assay [4], in assay [6] and in assay [8] was “inactive” throughout.

For the compound `CC(c1cc2ccccc2s1)N(O)C(N)=O` (stereo not drawn), the Potency entry in [1], in assay [2], in [5], in [7], in [4] and in assay [6] was “inactive” in each case. In addition, the Potency result in assay [8] was “inactive”.

For `NS(=O)(=O)c1cc2c(cc1Cl)NC=NS2(=O)=O`, the Potency result in [1], in assay [2], in assay [5], in assay [4], in [6] and in assay [8] was “inactive” in each case.

Consider `CCCCNc1cc(C(=O)O)cc(S(N)(=O)=O)c1Oc1ccccc1`, for which the Potency result in assay [1], in [2], in [7] and in [3] was “inactive” in each case.

Turning to `CC(C)OC(=O)C1=CN(C(=O)c2ccc(F)c(F)c2)CC(C)(C)c2c1[nH]c1ccccc21`, the Potency entry in [1], in [4], in assay [6] and in assay [8] was “inactive” throughout.

In the case of `Cc1ccnc(NS(=O)(=O)c2ccc(NC(=O)Nc3ccc(S(=O)(=O)Nc4nccc(C)n4)cc3)cc2)n1`, the Potency is 14.8 µM (active) in [1], 16.6 µM (active) in assay [5] and 20.9 µM (active) in [8]. Moreover, in [4], the Potency result was “inactive”.

`CCCS(=O)(=O)Nc1ccc(F)c(C(=O)c2c[nH]c3ncc(-c4ccc(Cl)cc4)cc23)c1F`: the Potency entry in assay [1] and in [8] was “inactive” each time. For the same compound, the Potency was 23.5 µM (active) in assay [9], 18.7 µM (active) in assay [2], 9.35 µM (active) in [4] and 9.35 µM (active) in assay [6].

Take `O=C(O)COCCN1CCN(C(c2ccccc2)c2ccc(Cl)cc2)CC1` (stereo not drawn): the Potency result in assay [1], in assay [3], in assay [4] and in [6] was “inactive” in each case. Besides, in assay [9], the Potency was 7.43 µM (active).

For the compound `CCn1c(-c2nonc2N)nc2cnc(Oc3cccc(NC(=O)c4ccc(OCCN5CCOCC5)cc4)c3)cc21`, the Potency in assay [1] is 7.43 µM (active); in assay [2], 20.9 µM (active); in assay [5] it was 5.9 µM (active); in [6], 2.35 µM (active); in [8] it was 8.33 µM (active).

With `CCCc1nc2c(C)cc(-c3nc4ccccc4n3C)cc2n1Cc1ccc(-c2ccccc2C(=O)O)cc1`, the Potency entry in assay [9], in [2], in [4] and in assay [6] was “inactive” each time. The Potency is 0.0026 µM (active) in assay [5] and 4.18 µM (active) in assay [8].

Take `CCC(C)n1ncn(-c2ccc(N3CCN(c4ccc(OC[C@H]5CO[C@](Cn6cncn6)(c6ccc(Cl)cc6Cl)O5)cc4)CC3)cc2)c1=O` (stereo partly drawn): the Potency entry in assay [9], in assay [2], in assay [7], in [4] and in assay [6] was “inactive” each time.

Consider `OC(CCN1CCCCC1)(c1ccccc1)C1CC2C=CC1C2` (stereo not drawn), for which the Potency entry in [10], in assay [5], in assay [4], in assay [6] and in assay [8] was “inactive” each time.

Take `Nc1ccc(S(=O)(=O)Nc2ccnn2-c2ccccc2)cc1`: the Potency entry in assay [10], in [9], in [2], in assay [3], in assay [4] and in [6] was “inactive” each time.

Take `O=C1CCc2cc(OCCCCc3nnnn3C3CCCCC3)ccc2N1`: the viability (% of DMSO) in assay [10] was 113% (active). Moreover, the Potency result in [2], in assay [5] and in [8] was “inactive” each time.

With `O=C(O)CCc1ccc(NCc2cccc(Oc3ccccc3)c2)cc1`, the Potency entry in assay [10], in assay [2], in assay [7], in assay [4] and in [8] was “inactive” each time.

For `Cc1cc([C@@H](C)Nc2ccccc2C(=O)O)c2nc(N3CCOCC3)cc(=O)n2c1`, the viability (% of DMSO) in assay [10] was 5.47% [at 92.2 µM] (active). Besides, the Potency is 13.6 µM (active) in assay [2], 13.6 µM (active) in assay [7], 3.03 µM (active) in assay [6] and 10.8 µM (active) in [8].

As for `COc1ccccc1[C@H](c1cccc2ccccc12)[C@@](C)(C#N)C(=O)N1CCC(c2cccc(C(F)(F)F)c2)CC1`, the Potency in [9] is 6.62 µM (active); in assay [2] it was 9.35 µM (active); in assay [7], 1.87 µM (active); in assay [3], 6.62 µM (active); in assay [6] it was 3.72 µM (active); in assay [8] it was 3.32 µM (active).

As to `COc1ccc2c3n(c(=NC(=O)c4cccnc4)nc2c1OC)CCN3`, the Potency entry in assay [10] is “inactive”. Moreover, the Potency in assay [2] was 18.7 µM (active); in assay [4], 4.69 µM (active); in assay [6], 5.9 µM (active).

On to `Nc1cccc(S(=O)(=O)N2CCCN(S(=O)(=O)c3ccc4c(c3)OCCO4)CC2)c1`, for which the Potency entry in assay [1] and in assay [8] was “inactive” in each case.

For `CCc1ccc(CCOc2ccc(CC3SC(=O)NC3=O)cc2)nc1` (stereo not drawn), the Potency result in assay [9], in [2], in [5], in assay [4], in assay [6] and in assay [8] was “inactive” in each case.

As for `Nc1ncnc2nc(-c3ccc(N4CCOCC4)nc3)cc(-c3cccc(Br)c3)c12`, the Potency result in [10], in assay [9] and in assay [8] was “inactive” each time. Besides, the Potency in assay [2] and in [7] was 18.7 µM (active) each time.
